The nature of assay [1]: small molecules captured by biotinylated probe aFSTL3 – biochemical, small-molecule microarray, fluorescence 635/667, stem cell growth factor project, primary screen (AID 1064).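 Further: measures binding of the biotinylated anti-FSTL3 antibody to printed compounds.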 Particulars: higher = more signal.
Assay [2] is described as follows: binders from COS7 lysate, DM2A8 probe, primary screen, torsin A project, cell lysate, small-molecule microarray, fluorescence 635/667 (AID 1065). The conditions noted are these: higher = more signal, COS7 lysate expressing mutant human TOR1A.
Assay [3] in a line: small molecules captured by biotinylated probe aFGF2 – biochemical, small-molecule microarray, fluorescence 635/667, stem cell growth factor project, primary screen (AID 1067).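 Further: measures binding of biotinylated aFGF2 protein to printed compounds on slides; z-score merges feature fluorescence and signal-to-noise across triplicate slides.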 The conditions noted are these: higher = more signal.
Assay [4] is described as follows: small molecules captured by biotinylated probe aFGF10 – biochemical, small-molecule microarray, fluorescence 635/667, stem cell growth factor project, primary screen (AID 1071).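 Further: score merges 667 nm spot intensity and signal to noise from triplicate slides.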 The conditions noted are these: higher = more signal.
The target of assay [5] is Neurogenic locus notch homolog protein 2 (Homo sapiens) (UniProt Q04721). Description: small molecules binding Notch2 protein – biochemical, small-molecule microarray, 635 nm fluorescence, stem cell growth factors, primary screen (AID 1073). Particulars: higher = more signal.
Assay [6] deals with Pro-neuregulin-1, membrane-bound isoform (Homo sapiens) (UniProt Q02297). Description: small molecules binding neuregulin-1 protein – biochemical, small-molecule microarray, fluorescence 635/667, psychiatric disease protein project, primary screen (AID 1075).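 Further: score combines 667 nm spot fluorescence with signal to noise.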 The conditions noted are these: NRG1 binding, 635 nm fluorescence, higher = more signal.
For assay [7], the system named is Neuregulin-1 EGF-like domain. Description: small molecules binding NRG1 EGF domain – biochemical, small-molecule microarray, 635 nm fluorescence, primary screen (AID 1081).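 Further: binding of the protein to compounds printed on small-molecule microarray slides.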 The conditions noted are these: higher = more signal.
The nature of assay [8]: FRG1 expression reporter modulators in myotubes – cell-based, C2C12 myotubes, firefly/Renilla luciferase, luminescence, FRG1 inhibition for FSHD, primary screen (AID 1084). Particulars: FRG1 promoter luciferase, higher = more signal, called active from +8 up or from −8 down.
Assay [9] can be described thus: small molecules captured by biotinylated probe aFST – biochemical, small-molecule microarray, fluorescence 635/667, stem cell growth factor project, primary screen (AID 1086).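 Further: score merges 667 nm fluorescence with signal-to-noise of each printed compound spot.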 Particulars: higher = more signal.
Assay [10] can be described thus: binders of probe aHhip on microarray, primary screen, stem cell growth factor project, biochemical, small-molecule microarray, fluorescence 635/667 (AID 1087).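 Further: score merges spot fluorescence at 667nm with spot signal to noise ratio.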 Particulars: higher = more signal.
Assay [11] has as its system PRMT1 (protein arginine N-methyltransferase 1). Description: small molecules binding arginine methyltransferase PRMT1 – biochemical, small-molecule microarray, 635 nm fluorescence, primary screen (AID 1088).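 Further: binding of Prmt1 protein to compounds spotted on small-molecule microarray slides.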 Particulars: higher = more signal.
Assay [12] can be described thus: growth effects on S. cerevisiae YJM789 – YJM789 clinical isolate, OD600, 24 h, basal, primary screen (AID 1089).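 Further: growth of clinical yeast isolate S. cerevisiae YJM 789 seeded 1000 cells per well; test concentration not given here.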 Particulars: higher = more signal, called active from +8 up or from −8 down.
Assay [13] in a line: S. pombe growth modifiers, basal conditions – strain 972, OD600, 24 h, no modulator, primary screen (AID 1090).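 Further: basal condition with compound alone and no growth modifier present; test concentration not given here.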 The conditions noted are these: S. pombe 972 growth, higher = more signal, called active from +8 up or from −8 down.
Assay [14] can be described thus: budding yeast growth modifiers under rapamycin – strain BY4716, OD600, 96 h, primary screen (AID 1091). Further: test concentration not given here. The conditions noted are these: S. cerevisiae BY4716 + rapamycin, higher = more signal, called active from +8 up or from −8 down.
Assay [15] concerns the target Torsin-1A-interacting protein 2 (Homo sapiens) (UniProt Q8NFQ8). Description: small molecules binding lysate-expressed LULL1 – cell lysate, human LULL1 lysate, 635/667 nm fluorescence, primary screen (AID 1092).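 Further: score merges per-feature 667 nm fluorescence with signal-to-noise.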 The conditions noted are these: small-molecule microarray, hLULL1 lysate binding, 635 nm fluorescence; higher = more signal.
Assay [16] can be described thus: optical density change of DRC41 E. coli – strain DRC41, OD650, 24 h, E. coli filamentation project, primary screen (AID 1093).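 Further: MC1000 strain lacking acrAB efflux and sulA so SOS filamentation is blocked; test concentration not given here.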 The conditions noted are these: E. coli DRC41 growth, higher = more signal, called active from +8 up or from −8 down.
The nature of assay [17]: probe aLefty2 binding to arrayed compounds – biochemical, biotinylated probe, 635/667 nm fluorescence, primary screen (AID 1094).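 Further: score merges spot fluorescence near 667 nm with spot signal-to-noise ratio.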 Particulars: small-molecule microarray, higher = more signal.
The subject of assay [18] is Noggin (protein binding on small-molecule microarray). Description: small molecules binding Noggin protein – biochemical, 635/667 nm fluorescence, primary screen (AID 1095).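 Further: score merges 667 nm feature fluorescence with signal to noise over triplicate slides.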 The conditions noted are these: 635 nm fluorescence, higher = more signal.
The target in assay [19] is Neurogenic locus notch homolog protein 3 (Homo sapiens) (UniProt Q9UM47). The assay can be described thus: small molecules binding NOTCH3 protein – biochemical, 635/667 nm fluorescence, primary screen (AID 1096). Particulars: small-molecule microarray, 635 nm fluorescence, higher = more signal.
Assay [20] in a line: probe aEGFR binding to arrayed compounds – biochemical, biotinylated probe, 635/667 nm fluorescence, primary screen (AID 1097).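 Further: probe is a biotinylated anti-EGFR antibody binding compounds printed on slides; score combines fluorescence near 667 nm and signal to noise of each spot.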 The conditions noted are these: small-molecule microarray, higher = more signal.

Structures are written as SMILES. Calls of active or inactive are those of the source.

Torsin-1A-interacting protein 2 (Homo sapiens), sequence (Q8NFQ8 whole entry, looked up): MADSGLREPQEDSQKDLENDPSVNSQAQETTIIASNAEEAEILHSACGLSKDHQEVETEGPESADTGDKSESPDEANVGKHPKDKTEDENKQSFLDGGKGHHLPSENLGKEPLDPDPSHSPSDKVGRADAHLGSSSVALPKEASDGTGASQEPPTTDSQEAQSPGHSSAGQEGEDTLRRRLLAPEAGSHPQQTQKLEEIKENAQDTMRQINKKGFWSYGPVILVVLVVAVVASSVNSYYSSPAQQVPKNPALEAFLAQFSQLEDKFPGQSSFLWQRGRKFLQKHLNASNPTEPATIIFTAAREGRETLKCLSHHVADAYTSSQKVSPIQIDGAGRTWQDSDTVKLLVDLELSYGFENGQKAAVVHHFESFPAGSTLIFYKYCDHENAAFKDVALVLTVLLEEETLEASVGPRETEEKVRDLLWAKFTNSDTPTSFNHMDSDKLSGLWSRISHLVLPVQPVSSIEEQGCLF
Neurogenic locus notch homolog protein 3 (Homo sapiens), sequence (Q9UM47 whole entry, looked up): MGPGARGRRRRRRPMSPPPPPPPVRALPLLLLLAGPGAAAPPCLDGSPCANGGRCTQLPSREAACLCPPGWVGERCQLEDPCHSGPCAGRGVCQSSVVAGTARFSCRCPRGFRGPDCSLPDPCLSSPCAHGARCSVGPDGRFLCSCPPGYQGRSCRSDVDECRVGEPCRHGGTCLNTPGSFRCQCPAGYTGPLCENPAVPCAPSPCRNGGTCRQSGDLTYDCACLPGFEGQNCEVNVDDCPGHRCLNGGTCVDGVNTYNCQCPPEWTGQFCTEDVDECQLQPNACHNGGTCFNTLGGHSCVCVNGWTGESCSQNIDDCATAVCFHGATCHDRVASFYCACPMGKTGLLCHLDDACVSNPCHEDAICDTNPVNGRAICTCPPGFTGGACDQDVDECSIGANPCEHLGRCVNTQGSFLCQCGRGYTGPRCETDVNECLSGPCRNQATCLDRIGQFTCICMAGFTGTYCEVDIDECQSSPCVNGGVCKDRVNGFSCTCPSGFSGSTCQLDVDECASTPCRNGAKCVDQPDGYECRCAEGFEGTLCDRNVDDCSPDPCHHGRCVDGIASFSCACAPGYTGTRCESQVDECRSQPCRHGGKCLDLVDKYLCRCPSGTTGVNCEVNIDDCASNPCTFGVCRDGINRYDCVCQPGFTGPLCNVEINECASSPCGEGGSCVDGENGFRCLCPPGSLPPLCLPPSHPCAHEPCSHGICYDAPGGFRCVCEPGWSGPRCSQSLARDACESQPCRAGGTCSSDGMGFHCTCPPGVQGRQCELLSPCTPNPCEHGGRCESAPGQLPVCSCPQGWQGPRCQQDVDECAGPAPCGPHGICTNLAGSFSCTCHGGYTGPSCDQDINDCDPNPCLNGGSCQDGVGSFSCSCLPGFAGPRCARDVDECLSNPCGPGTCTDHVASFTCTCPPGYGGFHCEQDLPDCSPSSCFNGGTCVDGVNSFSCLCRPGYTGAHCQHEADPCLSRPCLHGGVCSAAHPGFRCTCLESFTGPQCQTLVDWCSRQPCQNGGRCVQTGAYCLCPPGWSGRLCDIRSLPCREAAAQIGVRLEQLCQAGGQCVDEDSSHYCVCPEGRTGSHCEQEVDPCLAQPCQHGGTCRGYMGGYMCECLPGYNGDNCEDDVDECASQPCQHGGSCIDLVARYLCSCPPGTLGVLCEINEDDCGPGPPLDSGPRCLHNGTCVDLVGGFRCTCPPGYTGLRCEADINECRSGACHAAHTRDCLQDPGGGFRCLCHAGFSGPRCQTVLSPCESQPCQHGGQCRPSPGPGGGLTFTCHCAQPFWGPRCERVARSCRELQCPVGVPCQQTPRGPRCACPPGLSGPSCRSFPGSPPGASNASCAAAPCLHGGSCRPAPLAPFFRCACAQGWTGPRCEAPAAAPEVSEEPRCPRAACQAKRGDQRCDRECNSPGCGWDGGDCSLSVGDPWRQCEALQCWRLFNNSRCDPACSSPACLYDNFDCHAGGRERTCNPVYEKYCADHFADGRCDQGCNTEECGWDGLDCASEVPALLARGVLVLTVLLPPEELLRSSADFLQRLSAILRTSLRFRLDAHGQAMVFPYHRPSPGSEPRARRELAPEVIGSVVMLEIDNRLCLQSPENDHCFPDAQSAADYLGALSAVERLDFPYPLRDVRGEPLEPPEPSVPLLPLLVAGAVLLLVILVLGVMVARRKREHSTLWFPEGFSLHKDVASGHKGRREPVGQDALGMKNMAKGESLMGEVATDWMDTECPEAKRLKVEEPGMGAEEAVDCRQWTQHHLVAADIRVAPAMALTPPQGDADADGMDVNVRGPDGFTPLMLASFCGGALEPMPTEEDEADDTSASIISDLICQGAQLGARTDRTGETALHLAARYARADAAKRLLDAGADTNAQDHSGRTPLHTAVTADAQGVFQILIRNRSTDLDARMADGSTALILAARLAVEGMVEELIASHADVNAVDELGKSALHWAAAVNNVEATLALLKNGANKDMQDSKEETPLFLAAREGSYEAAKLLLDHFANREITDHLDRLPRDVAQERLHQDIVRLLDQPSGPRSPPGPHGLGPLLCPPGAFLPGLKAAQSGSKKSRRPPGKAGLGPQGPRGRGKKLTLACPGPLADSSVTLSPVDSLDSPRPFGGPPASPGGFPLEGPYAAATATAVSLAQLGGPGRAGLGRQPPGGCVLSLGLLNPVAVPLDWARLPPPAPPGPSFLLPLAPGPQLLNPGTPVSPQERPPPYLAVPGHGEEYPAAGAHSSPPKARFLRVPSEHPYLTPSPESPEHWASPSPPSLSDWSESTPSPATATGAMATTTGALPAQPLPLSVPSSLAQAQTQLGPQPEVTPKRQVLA
Pro-neuregulin-1, membrane-bound isoform (Homo sapiens), sequence (Q02297 whole entry, looked up, the tested form may be a part, canonical isoform): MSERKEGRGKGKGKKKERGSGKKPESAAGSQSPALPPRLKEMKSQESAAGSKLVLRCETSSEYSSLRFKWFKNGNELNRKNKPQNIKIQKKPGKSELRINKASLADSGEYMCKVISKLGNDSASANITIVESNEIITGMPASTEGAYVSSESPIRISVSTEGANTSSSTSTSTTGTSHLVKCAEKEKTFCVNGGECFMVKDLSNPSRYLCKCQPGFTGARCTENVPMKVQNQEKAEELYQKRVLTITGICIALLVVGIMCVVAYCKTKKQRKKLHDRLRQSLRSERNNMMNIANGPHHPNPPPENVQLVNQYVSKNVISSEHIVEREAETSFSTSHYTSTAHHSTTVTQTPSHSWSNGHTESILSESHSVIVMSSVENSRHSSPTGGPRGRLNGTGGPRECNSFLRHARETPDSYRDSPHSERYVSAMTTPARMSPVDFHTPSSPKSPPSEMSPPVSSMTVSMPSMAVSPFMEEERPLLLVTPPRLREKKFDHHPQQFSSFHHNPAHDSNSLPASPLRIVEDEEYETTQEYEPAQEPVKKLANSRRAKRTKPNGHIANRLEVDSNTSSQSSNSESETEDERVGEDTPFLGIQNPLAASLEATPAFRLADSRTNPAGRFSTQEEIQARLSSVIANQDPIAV

Consider `COc1cccc(/C=C(\C#N)C(=O)Nc2c(C)n(C)n(-c3ccccc3)c2=O)c1`, for which the composite z-score is -0.408 in [1]; 0.251 in assay [2]; -0.107 in assay [3]; 0.324 in assay [4]; 0.694 in [5]; 1.06 in [6]. Moreover, the composite z-score in assay [7] is 1.1; in [9] it was 0.336; in [10], -0.216; in assay [11] it was 0.564; in assay [15], 2.66; in assay [17], 0.0852. Also, the composite z-score in [18] was 0.161; in assay [19] it was 0.539; in assay [20], -0.0828. Moreover, the z-score in [8] was -0.496 (inactive); in assay [12], -1.58 (inactive); in [13], -0.958 (inactive); in assay [14] it was -0.978 (inactive); in assay [16] it was -0.23 (inactive).
For the compound `CCCC=C(CCC)[C@@H](NC(=O)CCc1ccccc1)c1ccc(C(F)(F)F)cc1`, the composite z-score was found to be 0.304 in assay [1]; 0.0979 in [2]; 0.0836 in [3]; 0.0199 in assay [4]; 1.53 in assay [5]; 1.51 in assay [6]. Further, the composite z-score in assay [7] is 0.969; in assay [9], 0.821; in [10] it was 0.107; in [11] it was 1.1; in [15] it was 3.4; in [17], 0.201. The composite z-score was 0.0368 in assay [18], 1.12 in assay [19] and -0.0423 in [20]. The z-score in assay [8] was -0.129 (inactive); in assay [12] it was -0.296 (inactive); in assay [13], -1.19 (inactive); in assay [14], 0.654 (inactive); in [16], -0.604 (inactive).
With `COCCOC(=O)N1C(=O)[C@@]2(c3cc(C#CCNC(N)=O)ccc31)[C@H](c1ccc(OCCO)cc1)N1[C@H](c3ccccc3)[C@H](c3ccccc3)OC(=O)[C@H]1[C@@H]2C(=O)NC[C@H](O)c1ccccc1`, the composite z-score in [1] was -0.0349; in assay [2], 0.907; in assay [3], -0.0881; in assay [4], 0.417; in assay [5] it was 1.25; in [6], 0.46. For the same compound, the composite z-score was 0.77 in assay [7]; 0.506 in [9]; -0.215 in assay [10]; 1.57 in [11]; 2.44 in [15]; 0.19 in assay [17]. In addition, the composite z-score in assay [18] stood at 1.1; in [19], 1.06; in assay [20], 0.0671. Further, the z-score in assay [8] was 0.499 (inactive); in [12] it was 2.3 (inactive); in assay [13], 3.07 (inactive); in [14], 4.91 (inactive); in assay [16], 0.925 (inactive).
Turning to `CC1(C)C(=O)C(c2ccccc2)=C2CN3C(=O)N(CCc4ccccc4)C(=O)C3(Cc3ccc(F)cc3)C=C21` (stereo not given), the composite z-score in assay [1] was 0.817; in assay [2] it was -0.339; in assay [3], 0.248; in assay [4], 0.173; in assay [5], 1.47; in assay [6], 0.536. Moreover, the composite z-score was 0.631 in assay [7]; 1.58 in assay [9]; 0.0818 in assay [10]; -0.203 in assay [11]; 2.52 in assay [15]; 0.428 in [17]. For the same compound, the composite z-score was -0.459 in [18], 0.337 in assay [19] and 0.133 in assay [20]. For the same compound, the z-score in assay [8] was 0.927 (inactive); in assay [12] it was 0.54 (inactive); in assay [13] it was 0.921 (inactive); in assay [14], 6.84 (inactive); in assay [16], -2 (inactive).
As for `CCCNC(=O)[C@@]1(Sc2ccc(C)cc2)CC(=O)N(C2CCCCC2)[C@@H]1c1ccc(CO)cc1I`, the composite z-score is 0.152 in [1]; 0.481 in assay [2]; -0.0788 in assay [3]; 0.182 in assay [4]; 0.517 in assay [5]; 0.772 in assay [6]. The composite z-score in assay [7] was 1.25; in assay [9] it was -0.0962; in assay [10] it was -0.383; in assay [11], 1.56; in assay [15], 2.44; in assay [17], -0.273. Moreover, the composite z-score in assay [18] was -0.447; in [19] it was 0.298; in assay [20], -0.0643. Moreover, the z-score in assay [8] was -3.57 (inactive); in assay [12] it was -1.2 (inactive); in assay [13], 0.554 (inactive); in assay [14], -0.133 (inactive); in [16] it was 0.19 (inactive).

These data come from PubChem BioAssay.
